Measurements from PubChem BioAssay AID1159580 (chemical genetic matrix, 2015).
Several values for one entry are separate records, joined by “and”; a condition that tells them apart may be missing. Equal entries are not always repeated. The whole screen tested about 5,500 compounds, of which about 2,000 (36%) were called active. Roughly 18% stayed inconclusive and do not appear here. No stated cut-off is given here; in the data, active means normalized growth mostly below about 0.91 (no sharp cut-off); inconclusive means no clear call, values can overlap the other calls; inactive means mostly above about 0.92. The list shows a part of the results.

Experiment: chemical genetic growth profiling, strain panel (AID 1159580);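 further: tested at 20 µM; growth read once vehicle control cultures reached saturation at 30 °C; 1 = growth at the plate median or of vehicle wells; lower values mean less growth of the strain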
Conditions: S. cerevisiae deletion strains, growth OD

Measured: normalized growth

C[C@]12CCC(=O)C=C1CCC1C2CC[C@@]2(C)C1CC[C@@H]2O (some centres not stated)
inactive: locus YAL013W, strain DEP1, hits give low values 1.01 | locus YAL021C, strain ccr4, hits give low values 0.967 | locus YAL026C, strain drs2, hits give low values 1 | locus YAL030W, strain snc1, hits give low values 0.997 | locus YBL061C, strain skt5, hits give low values 0.987 | locus YBR009C, strain hhf1, hits give low values 0.99 | locus YBR021W, strain FUR4, hits give low values 0.97 | locus YBR023C, strain chs3, hits give low values 0.988 | locus YBR171W, strain sec66, hits give low values 0.969 | locus YBR229C, strain ROT2, hits give low values 1.02 | locus YBR231C, strain swc5, hits give low values 0.99 | locus YBR279W, strain paf1, hits give low values 0.998 | locus YCL011C, strain gbp2, hits give low values 0.993 | locus YCL016C, strain dcc1, hits give low values 0.988 | locus YCL029C, strain bik1, hits give low values 1.02 | locus YCL061C, strain MRC1, hits give low values 0.993 | locus YCL069W, strain vba3, hits give low values 0.999 | locus YCR088W, strain abp1, hits give low values 1 | locus YDL005C, strain med2, hits give low values 0.989 | locus YDL035C, strain GPR1, hits give low values 0.988 | locus YDL040C, strain nat1, hits give low values 0.985 | locus YDL074C, strain BRE1, hits give low values 0.995 | locus YDL101C, strain DUN1, hits give low values 1.01 | locus YDL134C, strain PPH21, hits give low values 1.03 | locus YDL185W, strain tfp1, hits give low values 1.03 | locus YDL192W, strain arf1, hits give low values 1.03 | locus YDR001C, strain nth1, hits give low values 0.996 | locus YDR069C, strain doa4, hits give low values 0.977 | locus YDR101C, strain arx1, hits give low values 1.01 | locus YDR137W, strain rgp1, hits give low values 0.96 | locus YDR150W, strain NUM1, hits give low values 1.03 | locus YDR159W, strain sac3, hits give low values 0.963 | locus YDR162C, strain NBP2, hits give low values 0.996 | locus YDR195W, strain ref2 1.01 | locus YDR297W, strain sur2, hits give low values 0.993 | locus YDR318W, strain mcm21, hits give low values 1.02 | locus YDR334W, strain swr1, hits give low values 1.01 | locus YDR335W, strain msn5, hits give low values 0.989 | locus YDR388W, hits give low values 1.03 | locus YDR392W, strain spt3, hits give low values 0.934 | locus YDR502C, strain sam2, hits give low values 1.01 | locus YEL003W, strain gim4, hits give low values 0.983 | locus YEL037C, strain rad23, hits give low values 0.994 | locus YEL061C, strain CIN8 (second series), hits give low values 0.988 | locus YEL061C, strain CIN8, hits give low values 1.02 | locus YER015W, strain faa2, hits give low values 0.995 | locus YER016W, strain bim1, hits give low values 0.989 | locus YER110C, hits give low values 1.04 | locus YER111C, strain swi4, hits give low values 0.986 | locus YER155C, strain BEM2 (second series), hits give low values 0.981 | locus YER155C, strain BEM2, hits give low values 1.01 | locus YER167W, strain BCK2, hits give low values 1.05 | locus YFR010W, strain ubp6, hits give low values 1 | locus YGL078C, strain dbp3, hits give low values 0.985 | locus YGL086W, strain mad1, hits give low values 1.03 | locus YGL167C, strain pmr1, hits give low values 0.964 | locus YGL173C, strain kem1, hits give low values 0.967 | locus YGL227W, strain vid30, hits give low values 0.992 | locus YGL240W, strain doc1, hits give low values 0.965 | locus YGL248W, strain PDE1, hits give low values 1.02 | locus YGL253W, strain hxk2, hits give low values 0.991 | locus YGR078C, strain PAC10, hits give low values 1.02 | locus YGR135W, strain pre9, hits give low values 1.01 | locus YGR229C, strain SMI1, hits give low values 1.04 | locus YGR252W, strain gcn5, hits give low values 1.01 | locus YHR013C, strain ard1, hits give low values 1.02 | locus YHR027C, strain rpn1, hits give low values 0.997 | locus YHR030C, strain SLT2, hits give low values 1.03 and 1.13 | locus YHR079C, strain IRE1 (second series), hits give low values 1.02 | locus YHR079C, strain IRE1, hits give low values 0.993 | locus YHR094C, strain hxt1, hits give low values 1.03 | locus YHR129C, strain ARP1, hits give low values 1.03 | locus YHR142W, strain chs7, hits give low values 0.991 | locus YHR200W, strain rpn10, hits give low values 1.03 | locus YIL066C, strain RNR3, hits give low values 1.01 | locus YIL073C, strain SPO22, hits give low values 1.09 | locus YIL125W, strain kgd1, hits give low values 1.03 | locus YIR030C, strain dcg1, hits give low values 1.03 | locus YJL092W, strain hpr5, hits give low values 0.997 | locus YJL095W, strain BCK1 (second series), hits give low values 0.987 | locus YJL095W, strain BCK1, hits give low values 1.02 and 0.998 | locus YJL115W, strain asf1, hits give low values 0.994 | locus YJL129C, strain trk1, hits give low values 0.963 | locus YJL134W, strain LCB3, hits give low values 1.02 | locus YJL154C, strain vps35, hits give low values 0.997 | locus YJL164C, strain tpk1, hits give low values 1.01 | locus YJL166W, strain qcr8, hits give low values 0.986 | locus YJL168C, strain set2, hits give low values 1.02 | locus YJL187C, strain SWE1 (second series), hits give low values 1 | locus YJL187C, strain SWE1, hits give low values 0.992 | locus YJR043C, strain POL32, hits give low values 1.02 | locus YJR066W, strain TOR1, hits give low values 0.999
